Experimental data from PubChem BioAssay AID488890 (Southern Research Specialized Biocontainment Screening …, 2010).
The campaign covered roughly 320,000 compounds. About 1,300 (0.41%) were called active. Roughly 3% stayed inconclusive and do not appear here. No rule for the calls is given here. These entries were drawn from the full list. Measured potencies and affinities stand elsewhere.

Test: growth inhibition of non-replicating M. tuberculosis (AID 488890);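 also: plate controls were DMSO cells for no effect and high antibiotic wells for full effect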
Details: Mycobacterium tuberculosis non-replicating, at 25 µM, stronger effect = higher value

Compound	inhibition
Cn1c(N)c(C(=O)COC(=O)Cc2ccc(Br)cc2)c(=O)n(C)c1=O	3.86%
O=C(Cc1ccc(F)cc1)N1CCC(CC2CC(c3cccc(Br)c3)=NO2)(C(=O)NCC2CCCCC2)CC1 (configuration not stated)	37%
COc1ccc(-n2c(C)c(C)c3c(NCCCO)ncnc32)cc1	-0.92%
COc1ccc(-n2c(CN3CCN(C)CC3)nc3ccc([N+](=O)[O-])cc3c2=O)c(OC)c1	1.89%
COc1ccc(C(=O)CC(=O)C(=O)Nc2c(C)cccc2C)cc1	78.4%
O=C(C1CCN(S(=O)(=O)c2ccc(Br)cc2)CC1)N1CCOCC1	-10.1%
COC(=O)c1ccc(C)c(NC(=O)Cc2ccc([N+](=O)[O-])cc2)c1	21.2%
COc1ccc(S(=O)(=O)N2CCC(C(=O)NCCOc3ccccc3F)CC2)cc1OC	24.4%
COC(=O)COc1cccc(NC(=O)C(c2ccccc2)c2ccccc2)c1	3.23%
CC(=O)Nc1cccc(OCC(=O)Nc2ccccc2)c1	-8.67%
CC(=O)Oc1ccc(/C=N/NC(=O)CCSc2ccccc2)cc1	9.49%
Cc1cc(NC(=O)CO/N=C/c2ccc3c(c2)OCO3)ccc1Br	-0.49%
CCC(=O)c1ccc(OCC(=O)Nc2ccc3c(c2)OCCO3)cc1	69.5%
COc1ccc(/C=N/OCC(=O)Nc2ccc3c(c2)OCO3)c(OC)c1	59.9%
COC(=O)N/N=C/c1cccc(OCCSc2ccc(Cl)cc2)c1	74.7%
O=C(COc1ccccc1F)Nc1ccc2c(c1)OCCO2	52.5%
COc1cc(OC)cc(C(=O)OCc2cc3ccccc3[nH]c2=O)c1	-16%
COc1ccc(NC(=O)/C(=C/c2cccs2)NC(=O)c2ccco2)cc1	-0.67%
Nc1cc(N)nc(SCC(=O)Nc2ccc3c(c2)OCO3)n1	2.02%
CS(=O)(=O)Oc1ccc(/C=N/NC(=O)c2ccncc2)cc1	60.2%
O=c1cc(-c2ccccc2)nc2nc(SCc3ccccc3)[nH]n12	60.3%
O=C(CCn1c(=S)oc2ccccc21)Nc1ccccc1Br	-5.39%
O=C(O)c1ccc2c(c1)C(=O)N(NC(=O)c1ccccc1)C2=O	-12.7%

Compound	inhibition
CCc1ccccc1NC(=O)COc1ccc2c(c1)OCO2	65.4%
COC(=O)c1ccc(NC(=O)COc2ccc3c(c2)OCO3)cc1	79.3%
CC1=C(C(=O)Nc2ccccc2C(F)(F)F)C(c2sccc2C)NC(=S)N1 (configuration not stated)	-0.9%
COc1ccc(Oc2c(O)c3ccccc3n(C)c2=O)cc1	9.82%
Cn1c(=O)c(-c2ccccc2)c(O)c2ccccc21	23.1%
CCCCCn1c(=O)c(C(=O)Nc2ccccc2)c(O)c2ccccc21	16.7%
CCCCCn1c(=O)c(C(=O)Nc2ccccc2Cl)c(O)c2ccccc21	-6.13%
CCCCn1c(=O)c(C(=O)Nc2ccccc2C)c(O)c2ccccc21	-11.7%
CCCCn1c(=O)c(C(=O)Nc2ccccc2)c(O)c2ccccc21	-12.7%
CC(C)NC(=O)c1c(O)c2cccc3c2n(c1=O)CCC3	11.9%
CCCCCCn1c(=O)c(C(=O)Nc2cccc(C)n2)c(O)c2ccccc21	-13.9%
CNC(=O)c1c(O)c2cccc3c2n(c1=O)CCC3	45.4%
CCCCCn1c(=O)c(-c2nc3ccccc3[nH]2)c(O)c2ccccc21	1.53%
CC1C/C(=N\NC(=O)c2ccc(NS(=O)(=O)c3ccc(Br)cc3)cc2)CC(C)(C)C1 (configuration not stated)	-12.6%
Cc1nc(CCNC(=O)COc2ccccc2)cs1	-16%
CCCC(=O)n1nc(-c2ccc(Cl)cc2)nc1SC	64.9%
O=C(CSc1nnc(Nc2ccccc2)s1)Nc1ccc(S(=O)(=O)N2CCOCC2)cc1	6.81%
Cc1cccc(N2CCN(C(=O)c3cc(=O)[nH]c4ccccc34)CC2)c1C	24.4%
CCCC(C)C1c2c(c(C)c(C)oc2=O)Oc2c(C)c(C)oc(=O)c21 (configuration not stated)	25.8%
O=C1c2ccccc2C(=O)N1OS(=O)(=O)c1ccccc1	19%
Cc1nn(C)cc1/C=N\NC(=O)c1ccc2c(c1)c(C)c(C)n2Cc1ccccc1	-7.16%
CCOc1ccccc1NC(=O)NCc1ccccc1F	13.2%
COc1ccc(/C=N/NC(=O)c2cccc(NC(=O)c3ccccc3)c2)c(C(=O)O)c1OC	31.1%

Compound	inhibition
Cc1c(CCC(=O)N[C@@H](C)C(=O)O)c(=O)oc2cc3occ(-c4ccccc4)c3cc12	0.57%
NS(=O)(=O)c1cc(C(=O)NCCc2ccccn2)ccc1Cl	7.03%
O=C(N/N=C/c1cccn1-c1ccccc1)c1ccncc1	52.4%
Cc1ccc(-n2c(C)cc(/C=N/NC(=O)c3ccncc3)c2C)c(C)c1	73.9%
Cc1cccc(C)c1-n1c(C)cc(/C=N/NC(=O)c2ccncc2)c1C	78%
Cc1ccsc1/C=N/NC(=O)c1cccnc1	-17.1%
Cc1ccc(/C=N/NC(=O)c2ccccn2)s1	59.8%
Cc1ccc(/C=N/NC(=O)c2ccc(C(=O)N/N=C/c3ccc(C)s3)o2)s1	-14.7%
Cn1cccc1/C=N/NC(=O)c1cccnc1	6.3%
Cc1ccsc1/C=N/NC(=O)c1ccc([N+](=O)[O-])cc1	-7.45%
Nn1c(SCC(=O)NC2CCCCC2)nnc1-c1ccccc1F	9.14%
COC(=O)Nc1ccc(S(=O)(=O)N2CCCC(C(=O)Nc3cccc4c3OCCO4)C2)cc1 (configuration not stated)	17.4%
Cc1ccc(C(=O)N/C(=C/c2ccc(Cl)cc2)C(=O)Nc2cccc(C(=O)O)c2)cc1	17%
Cc1cc(NC(=O)CCC(=O)N(CC(=O)NCC2CCCO2)c2ccc(C)c(C)c2)no1 (configuration not stated)	-4.55%
COc1nc(NCCO)nc(Nc2ccc([N+](=O)[O-])cc2)n1	-18%
CSc1ccc(CCNC(=O)C2CCCN(c3nn4c(=O)cc(C)nc4s3)C2)cc1 (configuration not stated)	5.95%
CC1(C(O)(C#CCN2CCCCC2)c2ccccc2)CCCC1 (configuration not stated)	3.27%
Clc1ccc(Cl)c(-c2nc(-c3ccncc3)no2)c1	-30.7%
CCc1ccc(OCC(=O)N2CCN(c3ccccc3F)CC2)cc1	52.6%
COC(=O)c1ccccc1NC(=O)COC(=O)c1cccnc1	2.43%
Cc1cccc(CN2CCSCC2)c1	21.4%
Cc1ccc(NC(=O)CNC(=O)c2ccc(C)s2)nc1	-9.04%
O=C(N/N=C/c1cc(Br)cc(Br)c1O)c1ccncc1	57.1%

Compound	inhibition
O=C(N/N=C\c1cc(Br)cs1)c1ccncc1	71.3%
O=C(N/N=C/c1cc(Br)c(Br)o1)c1cccnc1	40.9%
O=C(N/N=C\c1ccncc1)c1ccc(Br)s1	15.2%
O=C(N/N=C/c1ccc(Br)s1)c1cccs1	79.8%
Cc1ccc(/C=N/NC(=O)c2cccnc2)o1	7.34%
Cc1ccc(/C=N/NC(=O)c2ccc(-c3ccccc3)cc2)o1	4.22%
Cc1ccc(/C=N/NC(=O)c2cccnc2)s1	75.2%
COc1cc(NS(=O)(=O)c2ccc(NC(=S)NC(=O)c3ccc(F)cc3)cc2)nc(OC)n1	42.3%
CCn1c(CN2CCOCC2)nnc1SCC(=O)Nc1cccc(C)c1	-3.97%
O=C(NCCC(=O)N1CCC2(CC1)NCCc1[nH]cnc12)c1ccc(Br)cc1	10.4%
Cn1ncc2c(Nc3ccc(Br)cc3)nc(Nc3ccc(Br)cc3)nc21	9.77%
O=C(N/N=C/c1cn(-c2ccccc2)nc1-c1cccs1)c1ccncc1	48.3%
O=C(N/N=C/c1cn(-c2ccccc2)nc1-c1cc2ccccc2o1)c1ccncc1	42.8%
COc1ccc(N=C2NC(=O)C(CC(=O)NCCc3ccc(OC)c(OC)c3)S2)cc1 (configuration not stated)	14.1%
CC(NC(=O)c1ccc2c(=O)n3c(nc2c1)CCC3)c1ccc(S(N)(=O)=O)cc1 (configuration not stated)	-7.93%
Cc1ccc(S(=O)(=O)N2CCCN(C(=O)c3cc4ccccc4[nH]3)CC2)cc1	11.2%
COc1cccc(NC(=O)NNS(=O)(=O)c2ccc(OC)cc2OC)c1	-16.4%
Oc1c(C(c2ccccn2)N2CCCCC2)cc(Cl)c2cccnc12 (configuration not stated)	75.4%
CN1CCN(C(c2cccnc2)c2ccc3cccnc3c2O)CC1 (configuration not stated)	28.6%
CCCCOc1ccc(NC(=O)CSc2nnnn2C)cc1	18.5%
Cn1cccc1/C=C1/C(=O)NC(=O)N(Cc2ccc(F)cc2)C1=O	74.5%
Cn1cccc1/C=C1\C(=O)NC(=O)N(Cc2ccccc2)C1=O	73%
CC1CN(c2nc3ccccn3c(=O)c2C=O)CC(C)O1 (configuration not stated)	1.76%

Compound	inhibition
CCn1nnc(NC(=O)c2ccc(-c3ccccc3[N+](=O)[O-])o2)n1	9.81%
CCn1nnc(NC(=O)Cc2ccc(Cl)cc2)n1	11.1%
CCn1nnc(NC(=O)c2ccc(Br)o2)n1	-5.58%
CCCn1nnc(NC(=O)c2ccc(-c3cccc(Cl)c3)o2)n1	59.5%
CCCCc1ccc(-c2nc(-c3ccncc3)no2)cc1	22.1%
Cc1ccc(NC(=O)c2ccccc2)cc1	25.8%
CC1=C(C(=O)Nc2ccccc2)S(=O)(=O)CCO1	68.2%
CCOc1cc(C(=O)Nc2cc(=O)n(C)c(=O)n2C)cc(OCC)c1OCC	1.17%
Cc1cc(Cl)ccc1C(=O)C1CCCN(C(=O)c2cc(C(C)C)no2)C1 (configuration not stated)	45.6%
CCc1ccccc1NC(=O)N1CCc2ccccc2C1	-17.5%
CCCCNC(=O)N1CCc2[nH]c3ccccc3c2C1	5.76%
CCOC(=O)N1N=C(C)CC1(O)c1ccccc1 (configuration not stated)	-14.8%
COC(=O)C1=NN(C(=O)c2cccc(Br)c2)C(O)(c2ccc(Cl)cc2)C1 (configuration not stated)	75.6%
Cc1cn(C(=O)c2cccc(Br)c2)c(C)n1	-0.97%
CCOC(=O)C1=NN(C(=O)c2ccccc2)C(O)(c2ccc(C)cc2)C1 (configuration not stated)	73.7%
COC(=O)C1=NN(C(=O)c2ccccc2)C(O)(c2ccc([N+](=O)[O-])cc2)C1 (configuration not stated)	21.5%
COC(=O)C1=NN(C(=O)c2ccc(Cl)cc2)C(O)(c2ccccc2)C1 (configuration not stated)	79.6%
OCCC1CN(Cc2nc3ccccc3s2)CCN1C1CCCC1 (configuration not stated)	-3.44%
O=C(CSc1nnc2ccccn12)N1CCc2ccccc2C1	-9.62%
Cc1ccccc1CN1C(=O)/C(=C\c2ccc(C(=O)NCCN3CCOCC3)cc2)Sc2ccccc21	34.3%
